Screening data (PubChem BioAssay)
Rows were chosen to be rich in hits. Some 11% of all compounds tested hit in one or more screens of this group.
HPGD block: HPGD (human) dehydrogenase inhibition; purified HPGD, NADH fluorescence kinetic, PGE2 substrate; Potency, µM, actives largely listed as inhibitors; 150,000 compounds, 4.3% hits
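NADH formation kinetics: reaction with 30 uM PGE2 and 1 mM NAD+ (final), 20 nM enzyme, Tris-HCl pH 8 with Tween 20, after 15 min compound preincubation at room temperature. Fluorescence change, last versus first of five reads.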
PNC inhibitor: inhibitors of perinucleolar compartment assembly. PC3M PTB-GFP, PNC prevalence imaging, 16 h; active compounds read low. activity change (PNC), negative = inhibition, % at 10 µM. 140,000 compounds, 3.1% hits;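 active = readout at or below -70, meaning at least 70% loss of cells showing the perinucleolar compartment, a nuclear body marking cancer cells; inconclusive = readout between -30 and a set limit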
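Compounds are pinned in duplicate onto adhered PC3M cells stably expressing GFP-tagged PTB and incubated 16 h at 37 C. Cells are then fixed, nuclei stained with Hoechst, and PNC-positive cells counted.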
ALDH1A1 inh: blocks purified human ALDH1A1 activity; P00352; Potency, µM (series often up to 75.3 µM), usual class: inhibitors; 220,000 compounds, 7.3% hits; AID 1030; Purified ALDH1A1, NADH fluorescence, propionaldehyde substrate
Target sequence (P00352 whole entry, looked up): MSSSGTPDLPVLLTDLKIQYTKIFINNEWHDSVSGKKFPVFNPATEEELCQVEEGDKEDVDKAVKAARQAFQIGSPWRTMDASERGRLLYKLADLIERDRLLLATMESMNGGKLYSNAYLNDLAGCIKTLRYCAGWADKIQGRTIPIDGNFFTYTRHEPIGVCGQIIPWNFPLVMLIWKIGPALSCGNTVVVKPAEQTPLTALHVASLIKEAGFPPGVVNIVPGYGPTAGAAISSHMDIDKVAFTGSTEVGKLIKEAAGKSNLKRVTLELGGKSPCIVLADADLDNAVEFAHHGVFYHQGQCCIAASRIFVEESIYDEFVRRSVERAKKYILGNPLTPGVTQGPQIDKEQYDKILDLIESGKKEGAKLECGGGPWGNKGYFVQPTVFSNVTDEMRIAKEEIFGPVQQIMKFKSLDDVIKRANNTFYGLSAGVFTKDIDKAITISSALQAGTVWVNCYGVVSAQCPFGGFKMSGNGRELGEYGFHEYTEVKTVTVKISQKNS
JMJD2E inh: inhibitors of human JMJD2E histone demethylase; AID 2147; B2RXH2; 230,000 compounds, 1.6% hits; Potency, µM (highest dose often 57.1 µM), usual class: inhibitors; JMJD2E catalytic domain, FDH-coupled NADH fluorescence (FDH is formaldehyde dehydrogenase); note: nearly all actives have a fitted effect of over 50% in size
A number is an active result. Unless noted, calls come from the whole dose curve; as a rule, active = well fitted inhibition curve with a large enough effect (not every such curve was filed as active); inconclusive = small, poorly fitted or top-dose-only effect, or another doubt; inactive = no such curve, though single readings can be large or run the other way.

`COC(=O)C(C(C)=O)C1=C/C(=N\S(=O)(=O)c2ccc(C)cc2)c2ccccc2C1=O` (centres undefined) gave HPGD block inactive, PNC inhibitor inactive, ALDH1A1 inh inconclusive and JMJD2E inh inconclusive.
Cc1cc(=O)oc2c1ccc1oc(/C(=N/O)c3ccccc3)c(C)c12 was read as HPGD block 12.6µM, PNC inhibitor inactive, ALDH1A1 inh inconclusive and JMJD2E inh inactive.
C=CCc1cc(/C=C2/NC(=O)N(CC)C2=O)cc(OCC)c1OCc1ccc(C(=O)O)cc1 was read as HPGD block inactive, PNC inhibitor inactive, ALDH1A1 inh 3.2µM and JMJD2E inh inconclusive.
For N#CC(C#N)=C1C=CC=CN1/C(=C\c1ccco1)C(=O)c1ccc(Br)cc1 the results were HPGD block 16µM, PNC inhibitor inactive, ALDH1A1 inh inconclusive and JMJD2E inh inactive.
Screening NC(=O)[C@@H]1CCCN1Cc1nc(Cc2ccccc2Cl)no1 returned ALDH1A1 inh inactive and JMJD2E inh inactive.
Cc1cccc(N(C)C(=O)COc2cc(=O)n(C)c3ccccc23)c1 was read as HPGD block inactive, PNC inhibitor inactive, ALDH1A1 inh inactive and JMJD2E inh inactive.
For CCn1c(NC(=O)c2ccc(C)cc2)c2ccccc2nc1=O the results were HPGD block inactive, PNC inhibitor -90, ALDH1A1 inh inactive and JMJD2E inh inactive.
`COC(=O)Cc1c[nH]c2cccc(OCC(O)CN(Cc3ccc([N+](=O)[O-])cc3)C(C)(C)C)c12` (centres undefined) gave HPGD block inactive, PNC inhibitor inconclusive, ALDH1A1 inh 25µM and JMJD2E inh inactive.
For NS(=O)(=O)c1cccc2c1c([N+](=O)[O-])cc1[nH]c(=O)c(=O)[nH]c12 the results were HPGD block 16µM, ALDH1A1 inh inactive and JMJD2E inh inactive.
Screening COc1cccc(CC(NC(C)=O)C(=O)NC2CCN(c3ncccc3[N+](=O)[O-])CC2)c1 (centres undefined) returned ALDH1A1 inh inactive and JMJD2E inh inactive.
Screening COc1cccc(/C=N/NC(=O)CC2C(=O)NN=C2C)c1OC (centres undefined) returned HPGD block inconclusive, PNC inhibitor inactive, ALDH1A1 inh inconclusive and JMJD2E inh inconclusive.
`Cc1nc2ncnn2c(C)c1CCC(=O)N1CCc2ccccc2C1` gave HPGD block inactive, PNC inhibitor inactive, ALDH1A1 inh 2.24µM and JMJD2E inh inactive.
CCOC(=O)c1cc(-c2ccncc2)nc2c1c(C)nn2-c1ccccn1 was read as HPGD block inactive, PNC inhibitor -100, ALDH1A1 inh inconclusive and JMJD2E inh inconclusive.
`CCOc1ccc(/C=C/[N+](=O)[O-])c2ccccc12` gave HPGD block 11µM, PNC inhibitor inactive, ALDH1A1 inh 28µM and JMJD2E inh inactive.
O=C(Nc1nc2ccccc2s1)c1ccc(N2CCCCC2)c([N+](=O)[O-])c1 was read as HPGD block inactive, PNC inhibitor inactive, ALDH1A1 inh 11µM and JMJD2E inh inactive.
Screening COC(=O)c1sccc1NC(=S)N(C)C1CCCCC1 returned ALDH1A1 inh 0.35µM and JMJD2E inh inactive.
C[C@@]12CC[C@@H]3[C@H](CCC4=CC(=O)CC[C@]43C)[C@@H]1CC[C@@H]2C(=O)COS(=O)(=O)c1ccc(Br)cc1 was read as HPGD block inactive and ALDH1A1 inh 3.5µM.
CC(=O)Nc1ccc(N/C=C2/CCCC2=O)cc1 was read as JMJD2E inh inactive.
Screening CCn1c(=S)sc2c(=O)n(-c3ccccc3)c(=S)[nH]c21 returned ALDH1A1 inh inconclusive and JMJD2E inh inactive.
`O=C(NCC1CCCO1)c1cncc(Br)c1` (centres undefined) gave ALDH1A1 inh inactive and JMJD2E inh inactive.
Screening CCOC(=O)/C(C#N)=C1\CCCN1CC(N)=S returned HPGD block inconclusive, PNC inhibitor inactive, ALDH1A1 inh 20µM and JMJD2E inh inactive.
`COc1ccccc1N1CCN(/N=C/C(Cl)=C/c2ccccc2)CC1` gave JMJD2E inh inactive.
Cn1c(=O)c2c(nc(NCc3ccc4c(c3)OCO4)n2Cc2ccccc2F)n(C)c1=O was read as HPGD block inactive, PNC inhibitor inactive, ALDH1A1 inh 13µM and JMJD2E inh inactive.
For Clc1ccc(CSc2nnnn2-c2ccc3c(c2)OCO3)c(Cl)c1 the results were HPGD block inactive, PNC inhibitor inactive, ALDH1A1 inh inactive and JMJD2E inh inactive.
CN1CCN(S(=O)(=O)c2ccc(NC(=S)NC(=O)c3ccc(Cl)cc3)cc2)CC1 was read as PNC inhibitor inactive, ALDH1A1 inh inactive and JMJD2E inh inactive.
Cc1ccc(NC(=O)CCCCCN2C(=O)c3ccccc3C2=O)nc1 was read as HPGD block inactive, PNC inhibitor inconclusive, ALDH1A1 inh inactive and JMJD2E inh inactive.
For O=[N+]([O-])C(/C=C(/Cl)[N+](=O)[O-])=C(N1CCCCC1)N1CCCCC1 the results were JMJD2E inh inactive.
For O=C1C2C3C=CC(C3)C2C(=O)N1/N=C/c1ccc(-c2ccccc2[N+](=O)[O-])o1 (centres undefined) the results were HPGD block inactive, PNC inhibitor inconclusive, ALDH1A1 inh 2.24µM and JMJD2E inh inactive.
For CN(Cc1nc(-c2ccccc2)no1)C1CCOCC1 the results were JMJD2E inh inactive.
`NC(=O)CN1CCN(S(=O)(=O)c2ccc(Br)cc2)CC1` gave ALDH1A1 inh inactive and JMJD2E inh inactive.
For Cn1c(=O)n(C)c2cc(NC(=O)COc3ccc(Cl)cc3)ccc21 the results were ALDH1A1 inh inactive and JMJD2E inh inactive.
`Cc1ccc(N=Nc2ccc(O)c3ncccc23)cc1C` gave ALDH1A1 inh inactive and JMJD2E inh inactive.
`Cc1ccc(C(C)C)c(OCc2ccc(C(=O)N/N=C/c3cccc(O)c3O)cc2)c1` gave HPGD block inactive, PNC inhibitor inactive, ALDH1A1 inh inactive and JMJD2E inh 4.5µM.
For Cc1ccc2cc3c(nc2c1)OCC3 the results were JMJD2E inh inactive.
`NC(=O)C1CCN(c2ccc([N+](=O)[O-])cc2Cl)CC1` gave ALDH1A1 inh 20µM and JMJD2E inh inactive.
Cc1nc(CC(=O)c2ccc(O)c(C)c2O)cs1 was read as JMJD2E inh inactive.
